Hits are enriched below; roughly 12% of the tested compounds scored in any of these assays.
Sfp PPTase inh = inhibitors of Bacillus subtilis Sfp phosphopantetheinyl transferase | Potency, µM, without a hit: largest response in the series, negative = inhibition, hits mostly inhibitors | hit rate 3.5% among 310,000 | Q9F4F7 | Biochemical Sfp PPTase activity, qHTS;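 also: the enzyme is Sfp with the accession as filed and its product quenches rhodamine fluorescence; 0% = enzyme reaction without inhibitor and -100% = no enzyme wells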
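Compounds were incubated with enzyme (final 15 nM) for 15 min at room temperature before substrate addition started the reaction. Fluorescence at 525 nm excitation, 598 nm emission was recorded immediately and after 30 minutes.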
JMJD2A Tudor = inhibitors of human JMJD2A Tudor domain. O75164. AlphaScreen JMJD2A-Tudor / H3K4me3 peptide binding. Potency, µM (highest dose often 114 µM), for the others: top-dose activity change, negative = inhibition, actives largely listed as inhibitors. hit rate 4.4% among 390,000. AID 504339; also: % is scaled to controls: 0 for no effect and ±100 for the full control effect; nearly all actives have a fitted effect of over 50% in size
G9a inh = inhibitors of human histone lysine methyltransferase G9a. hit rate 8.8% among 350,000. Potency, µM (series often up to 102 µM), for the others: top-dose activity, negative = inhibition, actives largely listed as inhibitors. Q96KQ7. AID 504332. G9a H3K9 monomethylation, AlphaScreen, 2 h; also: % is scaled to controls: 0 for no effect and ±100 for the full control effect; nearly all actives have a fitted effect of over 75% in size
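Methyltransferase reactions run at room temperature for 2 h (20 nM enzyme, 500 nM biotin-H3K9 peptide, 20 uM SAM) after a 15 min compound preincubation; product detected by AlphaScreen beads and anti-H3K9me1 antibody.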
BAZ2B block = inhibitors of human BAZ2B bromodomain | Q9UIF8 | AlphaScreen BAZ2B-H3K14Ac peptide displacement | Potency, µM (doses to about 114 µM), for inactives: at the top dose activity change, negative = inhibition, usual class: inhibitors | hit rate 4.4% among 360,000 | AID 504333; also: % is scaled to controls: 0 for no effect and ±100 for the full control effect; nearly all actives have a fitted effect of over 60% in size
Target sequence (Q9UIF8 whole entry, looked up): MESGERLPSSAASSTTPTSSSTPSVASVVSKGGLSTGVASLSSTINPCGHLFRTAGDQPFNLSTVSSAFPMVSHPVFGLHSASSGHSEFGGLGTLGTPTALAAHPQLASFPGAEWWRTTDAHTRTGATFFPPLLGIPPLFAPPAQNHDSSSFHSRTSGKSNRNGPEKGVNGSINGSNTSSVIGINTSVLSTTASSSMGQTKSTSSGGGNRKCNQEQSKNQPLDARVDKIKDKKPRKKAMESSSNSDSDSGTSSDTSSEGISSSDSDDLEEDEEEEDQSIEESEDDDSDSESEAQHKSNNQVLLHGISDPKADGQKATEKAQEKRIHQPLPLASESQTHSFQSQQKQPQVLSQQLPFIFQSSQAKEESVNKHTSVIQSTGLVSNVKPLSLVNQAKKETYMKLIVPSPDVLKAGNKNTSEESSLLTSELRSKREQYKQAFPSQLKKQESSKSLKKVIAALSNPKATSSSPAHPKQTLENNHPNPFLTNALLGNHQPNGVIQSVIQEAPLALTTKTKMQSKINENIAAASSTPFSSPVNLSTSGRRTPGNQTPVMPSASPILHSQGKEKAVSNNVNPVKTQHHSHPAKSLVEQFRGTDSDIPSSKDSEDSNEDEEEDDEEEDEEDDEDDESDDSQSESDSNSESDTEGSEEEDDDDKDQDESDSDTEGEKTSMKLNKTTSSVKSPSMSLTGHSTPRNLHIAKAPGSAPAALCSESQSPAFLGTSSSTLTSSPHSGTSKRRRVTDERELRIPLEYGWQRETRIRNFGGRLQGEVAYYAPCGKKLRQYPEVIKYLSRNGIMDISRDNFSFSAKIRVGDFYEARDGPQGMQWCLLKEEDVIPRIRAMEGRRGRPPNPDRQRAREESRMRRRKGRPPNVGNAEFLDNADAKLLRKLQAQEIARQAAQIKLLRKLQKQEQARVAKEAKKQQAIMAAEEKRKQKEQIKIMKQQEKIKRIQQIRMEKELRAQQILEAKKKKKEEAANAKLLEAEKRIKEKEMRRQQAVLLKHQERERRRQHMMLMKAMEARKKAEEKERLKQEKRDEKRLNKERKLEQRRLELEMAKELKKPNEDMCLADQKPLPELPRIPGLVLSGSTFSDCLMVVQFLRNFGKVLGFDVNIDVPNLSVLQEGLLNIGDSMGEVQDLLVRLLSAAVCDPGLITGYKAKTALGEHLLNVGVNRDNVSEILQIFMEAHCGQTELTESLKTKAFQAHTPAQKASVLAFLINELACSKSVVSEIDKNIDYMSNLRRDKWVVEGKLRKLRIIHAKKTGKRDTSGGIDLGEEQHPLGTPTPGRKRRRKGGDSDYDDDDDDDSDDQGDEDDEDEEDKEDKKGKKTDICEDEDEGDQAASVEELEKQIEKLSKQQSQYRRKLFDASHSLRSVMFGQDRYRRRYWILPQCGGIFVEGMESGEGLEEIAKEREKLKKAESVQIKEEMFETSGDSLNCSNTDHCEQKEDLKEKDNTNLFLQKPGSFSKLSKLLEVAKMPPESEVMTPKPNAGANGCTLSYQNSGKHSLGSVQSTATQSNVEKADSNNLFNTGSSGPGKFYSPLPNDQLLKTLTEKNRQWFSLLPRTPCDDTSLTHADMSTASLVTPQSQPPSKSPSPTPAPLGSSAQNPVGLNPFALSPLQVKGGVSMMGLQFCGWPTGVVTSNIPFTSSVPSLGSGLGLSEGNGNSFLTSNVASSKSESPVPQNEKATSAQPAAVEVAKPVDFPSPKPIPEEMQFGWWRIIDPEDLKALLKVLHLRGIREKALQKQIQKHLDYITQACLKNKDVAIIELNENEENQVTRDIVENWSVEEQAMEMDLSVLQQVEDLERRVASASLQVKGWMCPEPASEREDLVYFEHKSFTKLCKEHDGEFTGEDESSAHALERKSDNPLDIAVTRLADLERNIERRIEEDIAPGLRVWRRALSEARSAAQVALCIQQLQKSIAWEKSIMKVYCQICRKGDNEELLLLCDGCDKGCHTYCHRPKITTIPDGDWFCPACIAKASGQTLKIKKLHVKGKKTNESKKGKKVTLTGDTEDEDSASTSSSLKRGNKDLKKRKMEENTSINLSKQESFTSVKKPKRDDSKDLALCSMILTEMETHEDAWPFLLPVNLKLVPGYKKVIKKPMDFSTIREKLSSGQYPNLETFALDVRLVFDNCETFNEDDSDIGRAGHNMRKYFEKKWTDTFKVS
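AlphaScreen luminescence quantifies BAZ2B engagement of H3K14Ac peptide; the protein and biotinylated peptide are both at 50 nM final, buffer PBS pH 7.4 with 0.01% Tween-20, all steps at room temperature.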
HP1b binding inh = blocks HP1-beta chromodomain binding to methylated histone tails. Potency, µM (highest dose often 114 µM), for the others: top-dose activity change, negative = inhibition, actives largely listed as inhibitors. hit rate 0.56% among 390,000. AlphaScreen HP1-beta / biotin-H3K9me3 peptide binding. P83916. AID 540317; also: nearly all actives have a fitted effect of over 70% in size
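Compound inhibition of the preformed complex between 50 nM HP1-beta and 50 nM biotinylated H3K9me3 peptide was read by AlphaScreen. Buffer was PBS pH 7.4 with 0.01% Tween-20. Incubations ran 30 min at room temperature, with 10 ug/mL donor/acceptor beads.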
An asterisk follows results filed as active; ? = inconclusive; / = no result given; ! = not confirmed by another sample; [ ] = remark or other dose. Calls follow the shape of the dose curve; as a rule, active = well fitted curve in the direction sought with a large enough effect; inconclusive = small, poorly fitted or top-dose-only effect, or another doubt; inactive = no such curve, though single readings can be large; an effect the other way counts as inactive or inconclusive. Potency is read from the fitted curve at half-maximal effect.

SMILES	Sfp PPTase inh	JMJD2A Tudor	G9a inh	BAZ2B block	HP1b binding inh
C=CCNC(=O)N1CCc2[nH]c3ccc(F)cc3c2C1	-2.5%	-22.8%	-13.9%	-12.8%	43.8%
COc1cc(/C=C2/C(=N)N3C(=NC2=O)SN=C3S(C)(=O)=O)ccc1OC(=O)c1ccco1	-15.0%	?	?	?	4.6%
Fc1ccccc1CCNc1c2c(nc3ncnn13)CCCC2	-4.0%	-6.9%	50.1µM*	-4.5%	47.3%
CCCCC(=O)Nc1ccc2c(c1)nc1n2CCOC1	9.9%	79.4µM*	10.5%	7.2%	-11.5%
CSc1ccc(/C=N/N2CCN(Cc3ccc(Cl)cc3)CC2)cc1	-4.0%	?	?	22.4µM*	-11.8%
C[C@]1(c2ccccc2)OC(C(=O)O)=CC1=O	30.8%	/	-45.7%[12.7 µM]	/	/
O=C(Cc1ccc(F)cc1)N1CCC(c2nc3c(nnn3Cc3ccc(F)cc3)c(=O)[nH]2)CC1	/	-16.4%	?	-17.2%	11.7%
COC(=O)c1ccc(C)c(NC(=O)CCc2ccc(OC)c(OC)c2)c1	7.4%	-21.2%	50.1µM*	-4.9%	16.9%
O=C(CSc1nnc(C2COc3ccccc3O2)o1)Nc1nccs1 (centres undefined)	-3.2%	79.4µM*	0.2%	39.8µM*	48.2%
Cc1ccc(C)n1N1C(=O)/C(=C\c2ccc(Cl)cc2)SC1=S	-13.7%	39.8µM*	?	2.82µM*	-67.8%
N#CC1=C(N)Oc2c(ccc3cccnc23)C1c1ccccc1 (centres undefined)	9.0%	-25.9%	5.8%[59 µM]	-28.3%	21.0%
COC(Cn1c2c(c3cc(C)ccc31)CCCC2NCc1ccccc1)OC (centres undefined)	-13.0%	?	44.7µM*	39.8µM*	3.9%
COc1ccc(C(=O)OCC(=O)N2CCc3ccccc3C2)cc1OC	/	0.0%	/	/	24.1%
C=C[C@](C)(CC[C@@]1(C)C(C)CC(OC2OC(C)C(OC3OC(COC(C)=O)C(O)C(O)C3O)C(O)C2O)[C@@]2(C)C(C)=CCCC12)OC1OC(C)C(O[C@@H]2O[C@@H](C)C(O)C(O)[C@H]2O)C(O)C1O (some centres undefined)	/	-8.2%	/	/	37.0%
COc1ccc(N(CC(=O)Nc2cc(OC)c(OC)cc2C(=O)O)S(=O)(=O)c2c(C)noc2C)cc1	-5.7%	-4.8%	15.5%	-0.8%	33.9%
COc1ccc(Nc2oc(COc3ccccc3F)nc2C#N)cc1	3.1%	?	35.5µM*	?	-4.9%
O=[N+]([O-])c1ccc(N2CCN(c3ccccc3Cl)CC2)cn1	17.0%	-16.6%	-33.0%	-17.1%	27.8%
O=S(=O)(c1ccc(Cl)c(NC(=S)Nc2cccc(O)c2)c1)N1CCOCC1	?	-12.9%	?	-7.3%	8.7%
CCN1C(=O)/C(=C/c2cccs2)N(C)C1=S	-12.4%	-12.2%	?	12.0%	7.0%
O=C(NC1CCCC1)C(c1ccncc1)N(CC1CCCO1)C(=O)Cn1nnc(-c2cccs2)n1 (centres undefined)	6.6%	-8.1%	50.1µM*	10.9%	22.0%
CC1C/C(=N\Nc2ccc(S(N)(=O)=O)cc2[N+](=O)[O-])CC(C)(C)C1 (centres undefined)	-4.7%	?	14.1µM*	?	?
Cc1nn(C)c(C(=O)Nc2cccc(Nc3ccccc3)c2)c1[N+](=O)[O-]	-8.3%	/	44.7µM*	50.1µM*	/
COc1cccc(OCc2nc3ccccc3n2C)c1	/	6.9%	-5.8%[59 µM]	-1.4%	36.3%
O=C(O)c1cnnc2ccccc12	/	-2.1%	/	/	18.1%
CSC1=N/C(=C\c2ccc(Cl)cc2)C(=O)N1N(C)C	-7.2%	-5.0%	15.4%	-26.6%	27.6%
SMILES	Sfp PPTase inh	JMJD2A Tudor	G9a inh	BAZ2B block	HP1b binding inh
COc1ccc(CC(=O)NC2CC(=O)N(c3cccc(F)c3)C2)cc1OC (centres undefined)	/	-7.8%	0.5%[59 µM]	-3.6%	11.9%
CC1CCN(C(=S)c2cn(Cc3cccc(F)c3)c3ccccc23)CC1	-5.5%	-35.1%	-11.1%[59 µM]	?	-6.2%[57 µM]
CCS(=O)(=O)c1ccc2c(c1)N(S(=O)(=O)c1ccc(OC)cc1)CC(C(=O)O)O2 (centres undefined)	21.8%	-13.9%	65.3%[59 µM]	-36.2%[57.1 µM]	34.2%
COc1ccc(C2(CNC(=O)/C=C\c3ccco3)CCCC2)cc1OC	17.8µM*	-26.1%	12.6µM*	-33.8%	13.7%
CN(C)c1ccc(/C=N/NC(=O)CNC(=O)/C=C/c2ccco2)cc1	-4.1%	?	0.9%	?	-16.1%
CCCCN(CC)C(=S)Nc1ccc2nc(N3CCN(C)CC3)cc(C)c2c1	-11.9%	?	39.8µM*	?	-1.3%[57 µM]
N#C/C(=C\N1CCN(Cc2ccc3c(c2)OCO3)CC1)c1nc2ccccc2s1	-4.9%	?	39.8µM*	-5.1%	-9.1%
O=C(CSc1ccc(F)cc1)Nc1ccccc1N1CCOCC1	-0.9%	13.4%	/	-2.3%	62.9%
CCNc1ncc2nc(-c3cccs3)c(=O)n(-c3ccccc3)c2n1	16.8%	/	16.3%[0.501 µM]	/	/
CCCOc1ccc(NC(=O)Cc2ccc(S(=O)(=O)N3CCOCC3)s2)cc1OCCC	/	?	79.4µM*	-39.0%	-22.1%
Cc1cnc(=O)[nH]c1SCc1ccc([N+](=O)[O-])cc1	1.1%	-29.4%	63.1µM*	?	12.2%
Cc1ccc(Sc2c(C)nn(-c3ccccc3)c2OC(=O)C(C)(C)C)cc1	/	25.6%	10µM*	16.8%	109.3%
O=C(NCC1CCCCC1)c1ccc(F)c(S(=O)(=O)N2CCOCC2)c1	/	-13.2%	-2.5%[2.33 µM]	4.9%	27.8%
O=C1C=CC(=O)N1c1ccccn1	/	89.1µM*	/	/	?
CC1SC(=NC(=O)c2ccncc2)NC1=O (centres undefined)	10.7%	-8.2%	39.8µM*	-19.9%	4.1%
CCC(NC(=O)Nc1cc(OC)ccc1OC)c1c(-n2cccc2)sc2c1CCN(CC)C2 (centres undefined)	/	56.2µM*	14.1µM*	39.8µM*	?
COc1cc(C(N)=O)cc(Cl)c1OC	6.2%	-8.6%	?	-1.3%	14.0%
C=CCOc1ccc(/C=C2\SC(=S)N(C(C(=O)O)c3ccccc3)C2=O)cc1 (centres undefined)	-9.1%	?	?	?	-20.8%
COc1ccc(C2=CC(c3ccc(OC)c(OC)c3)n3nnnc3N2)c(OC)c1 (centres undefined)	-1.0%	?	50.1µM*	-28.0%	69.1%
CCc1cccc(CC)c1NC(=O)CN1CCN(S(=O)(=O)c2ccccc2)CC1	5.4%	-9.7%	44.7µM*	-14.5%	7.8%
COC(=O)/C(C#N)=C/c1c(N2CCCCCC2)nc2c(C)cccn2c1=O	-12.7%	-33.1%	35.6%	23.0%	-1.1%
COc1ccc(C(=O)Nc2ccc3c(c2)nc2n3CCSC2)cc1	13.0%	-6.6%	50.1µM*	-26.2%	-0.5%
CCCNc1cc(=S)nc(N)[nH]1	?	22.4µM*	0.631µM*	-29.6%	?
CN(C(=O)COC(=O)c1ccc(C#N)cc1)c1ccccc1	-7.8%	-9.5%	50.1µM*	-21.1%	46.4%
O=C(NC1CC1)c1sc2cc([N+](=O)[O-])ccc2c1Cl	-0.2%	-8.9%	-3.6%	-29.5%	7.4%
CCOC(=O)c1ccccc1NC(=O)Nc1cc2c(cc1N1CCCC1)n(C)c(=O)n2C	/	?	?	50.1µM*	15.0%
O=C(NCc1ccccn1)c1nc(Cn2ccc([N+](=O)[O-])n2)no1	-25.6%	?	9.3%	8.7%	12.8%
COC(=O)c1[nH]c2ccc(Br)cc2c1NC(=O)CN1CCCc2ccccc21	18.6%	-26.1%	-24.0%[59 µM]	-6.2%[57.1 µM]	31.7%

From PubChem BioAssay
